Several values for one entry are separate records, joined by “and”; a condition that tells them apart may be missing. Equal entries are not always repeated. Hit rate of the full screen: of about 420,000 compounds, about 64,000 (15%) were called active. Not shown: some 27% with an inconclusive outcome. Only a sample is shown. Unmarked numbers belong to inactive results. Calls follow the shape of the dose curve; as a rule, active = well fitted inhibition curve with a large enough effect; inconclusive = small, poorly fitted or top-dose-only effect; inactive = flat fitted curve, though single readings scatter.
Experiment: qHTS for Inhibitors of human tyrosyl-DNA phosphodiesterase 1 (TDP1): qHTS in cells in absence of CPT; also: nearly all actives have a fitted effect of over 55% in size
Conditions: DT40 Tdp1-/- hTDP1 cells, no CPT, ATP luminescence, 48 h; activity change, negative = growth inhibition: at 46.2 µM (top of the series)
Outline: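 Stably hTDP1-transfected Tdp1-null chicken DT40 cells were treated with library compounds minus camptothecin and grown for at least 48 hr at 37 °C, after which cellular ATP was quantified by luminescence.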
% is scaled to controls: 0 for no effect and ±100 for the full control effect; potency is read from the fitted curve at half-maximal effect.

Compound	Potency	activity change, negative = growth inhibition [%]
CCCc1[nH]nc2c1C(c1ccc(Br)s1)C(C#N)=C(N)O2 (configuration not stated)	7.31 µM (active)	
COc1ccccc1N1CCN(CCN2C(=O)c3ccccc3C(C)(C)C2=O)CC1	26.6 µM (active) and 23.1 µM (active)	
CC(=O)C[C@H](O)CC(=O)[C@@H]1OC(=O)[C@@H](C)C/C=C\Cc2ccccc21		-11.3
Cc1cc2oc(=O)cc(-c3ccccc3)c2c(C)c1-c1ccc(OC(F)(F)F)cc1	20.6 µM (active)	
COc1ccc(OC)c(NC(=O)c2cccc(S(=O)(=O)N3CCN(C(C)=O)CC3)c2)c1	inactive	
O=c1ccc(-c2ccc(S(=O)(=O)Nc3ccccc3)o2)n[nH]1		-10.7
COc1ccc(CCN=C2SCC(=O)N2C)cc1OC		9.99
CCc1c(Nc2ccccc2C)nc(N)[nH]c1=O		-8.5
CCOc1ccc(NC(=O)[C@H](C)NC(=O)C2CC(=O)N(c3ccc(OC)cc3)C2)cc1 (some centres not stated)		33.1
O=C(c1cnccn1)N1CCC2(CCCN(Cc3ccccc3)C2)CC1		-1.1
Cc1ccc(-c2cn3cc(C)ccc3n2)cc1		-25.3
COc1ccc(OC)c2sc(N3CCN(C(=O)C4COc5ccccc5O4)CC3)nc12 (configuration not stated)	16.4 µM (active)	
COc1cccc(Nc2nnc(SCC(=O)N3CC(=O)Nc4ccccc43)s2)c1		-29.2
CCCCC(=O)Nc1ccc2c(c1)C(=O)NC2=O		-19.1
S=c1[nH]nc(-c2ccco2)n1/N=C/c1ccccc1		0.392
C=CCn1c(C)cc(C(=O)CN2C(=O)c3ccccc3C2=O)c1C		-25.9
CCN(CC)CC(=O)c1c[nH]c2ccc(OC)cc12		-1.44
Cc1cc(=O)oc2ccc(OCC(=O)O)cc12		14.6
CCOC(=O)C1(Cc2cccc(OC)c2)CCN(C(C)CC(C)(C)O)CC1 (configuration not stated)		-28.5

Compound	Potency	activity change, negative = growth inhibition [%]
COc1ccccc1N1CCN(C(=O)c2ccc(Cl)c(S(=O)(=O)N3CCCC3)c2)CC1	18.4 µM (active)	
O=C(NCc1csc(-c2cccs2)n1)C1CC1		-6.41
O=C(NCc1ccc(F)cc1)c1cc(C2CCCCN2C(=O)c2ccccn2)on1 (configuration not stated)	20.6 µM (active)	
Cc1ccsc1-c1nc(CSCC(=O)NCCN2CCCC2)c(C)o1		4.82
CC(C)c1nc2ccc(C(=O)O)cc2[nH]1		10.6
COc1ccc(S(=O)(=O)N2CCC(C(=O)NCCC(=O)NCCc3cccc(F)c3)CC2)cc1		-27
O=c1c2ccccc2cnn1Cc1n[nH]c(=S)n1-c1ccccc1F		-6.52
O=C(O)Cc1ccc(NC(=O)Nc2cccc3ccccc23)cc1		7.53
COc1ccccc1CNC(=O)c1ccc(N(C)S(=O)(=O)c2ccc(C)cc2)cc1		-10.4
CCOC(=O)C(NC(=O)CC(C)C)(Nc1sc2c(c1C(N)=O)CCCC2)C(F)(F)F (configuration not stated)		-25.5
Cc1nc2cc3c(cc2s1)OCO3		-7.5
COc1ccc(S(=O)(=O)N2CCC(C(=O)N3CCOCC3)CC2)cc1OC		-12
CN(C(=O)Nc1ccc(Cl)cc1)n1cnc2ccccc2c1=O		-22.3
O=C(CN1C(=O)S/C(=C\c2ccccc2F)C1=O)NCCCn1ccnc1		0.574
O=C(Cn1cc(C(=O)c2cccs2)c2ccccc21)NCc1cccs1		-28.4
CCC(C)NC(=O)c1nn(C)c(=O)c2ccccc12 (configuration not stated)		-8.51
CCOc1ccc(CNCCSc2nnnn2C)cc1		2.47
O=S(=O)(Cc1cc(Sc2ccccc2)nc(-c2ccccc2)n1)c1ccccc1	23.1 µM (active)	
Cn1nc(C(F)(F)F)c2cc(NC(=O)OCC(C)(C)C)sc21		-12.7

Compound	Potency	activity change, negative = growth inhibition [%]
COc1ccc(-n2c(C)csc2=S)cc1		-9.93
Cc1cccc(N2CC(C)Cn3c2nc2c3c(=O)n(CC(=O)OCc3ccccc3)c(=O)n2C)c1 (configuration not stated)	13 µM (active)	
COC(=O)c1c(NC(=O)c2c(Cl)cnn2C)sc(C)c1C		-17.9
O=C(Nc1nnc(-c2ccc(Cl)cc2)o1)c1ccccc1Br	18.4 µM (active)	
COc1ccc(C)cc1NC(=O)CCC(=O)Nc1nnc(C(F)(F)F)s1		-0.883
COc1cc(NC(=S)N2CCCC(C)C2)cc(OC)c1OC (configuration not stated)		-27
COc1ccc(-c2cc(C(F)(F)F)nc(NCc3cccnc3)n2)cc1		-9.36
Cc1cc(C)c2oc(C(=O)Nc3ccc(S(=O)(=O)Nc4nccc(C)n4)cc3)cc(=O)c2c1		-26
Cc1cc(C(=O)NCC2Cc3cccc(-c4cncnc4)c3O2)c(C)o1 (configuration not stated)		0.211
CN(C)c1ccc(/C=C/c2c3ccccc3nc3ccccc23)cc1	12.6 µM (active)	
O=C(NCCN1CCOCC1)c1cc(-c2cccs2)nc2ccccc12		-17.6
COc1ccc(C(=O)N(C)Cc2ccc(OC)c(OC)c2OC)cc1S(=O)(=O)N1CCOCC1		21.5
O=[N+]([O-])c1ccc(O)c(/C=N/Nc2ccccc2[N+](=O)[O-])c1	18.4 µM (active)	
CCS(=O)(=O)N1CCCC(C(=O)NCCCN(C)Cc2ccccc2)C1 (configuration not stated)		2.93
CCCCc1nc2cc(C(=O)NCCc3cnn(C)c3)ccc2o1		-28.5
COc1ccc(N2CC(C(=O)N[C@@H](C)C(=O)N3CCCCC3)CC2=O)cc1 (some centres not stated)		19.1
CCC(C)n1[nH]c(=O)cc1N (configuration not stated)		-7.43
CCN(CCCNC(=O)c1c(C)oc2ncn(CC(C)C)c(=O)c12)Cc1ccccc1		-17.9
O=C(OCCOCn1cc(Br)c(=O)[nH]c1=O)c1ccccc1		-9.32
